# Results published in ChEMBL document CHEMBL1961873, “Compounds: GSK PKIS; Assays: Nanosyn kinase panel” (2012).
# Target: T1, Serine/threonine-protein kinase 3 (Homo sapiens) (UniProt Q13188)
# T1 sequence (whole entry): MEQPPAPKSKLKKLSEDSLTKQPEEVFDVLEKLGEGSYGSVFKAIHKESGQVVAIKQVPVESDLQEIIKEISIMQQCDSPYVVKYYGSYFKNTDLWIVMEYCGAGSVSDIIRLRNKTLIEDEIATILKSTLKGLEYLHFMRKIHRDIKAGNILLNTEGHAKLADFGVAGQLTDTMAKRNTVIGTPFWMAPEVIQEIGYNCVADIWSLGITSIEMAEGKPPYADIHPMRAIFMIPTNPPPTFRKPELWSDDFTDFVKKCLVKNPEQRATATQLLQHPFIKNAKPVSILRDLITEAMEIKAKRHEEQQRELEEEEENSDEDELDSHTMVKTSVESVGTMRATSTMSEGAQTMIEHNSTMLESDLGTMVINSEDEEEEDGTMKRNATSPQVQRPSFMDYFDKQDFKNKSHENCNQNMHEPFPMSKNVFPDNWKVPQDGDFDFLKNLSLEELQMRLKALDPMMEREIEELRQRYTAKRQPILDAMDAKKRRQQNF
# Settings: at 0.1 µM
# 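Also: reported value is the mean percent inhibition of MST2.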
row,SMILES,inhibition
1,Nc1nccc(-c2c(-c3ccc(F)cc3)nn3cc(C(F)(F)F)ccc23)n1,-0.79%
2,CN1CCN(C(=O)c2ccc(NC(=O)Nc3ccc(N(C)c4ccnc(Nc5ccc(CS(C)(=O)=O)cc5)n4)cc3)cc2)CC1,6.27%
3,CCn1c(-c2nonc2N)nc2c(C#CC(C)(C)O)nc(OCCNC)cc21,5.27%
4,COc1ccc(-c2nn3ncccc3c2-c2ccnc(Nc3cccc(C(F)(F)F)c3)n2)cc1,4.76%
5,Cc1ccc(C(=O)NC2CC2)cc1-c1ccc2[nH]ncc2c1,-4.71%
6,Cc1ccc2c(c1)/C(=N/Nc1ccc(S(N)(=O)=O)cc1)C(=O)N2,11%
7,FC(F)(F)c1ccc(-c2nn3ncccc3c2-c2ccnc(Nc3ccc4c(c3)OCCO4)n2)cc1,4.21%
8,NS(=O)(=O)c1ccc(Nc2cc(-c3cccc(O)c3)n[nH]2)cc1,8.2%
9,Cc1cc(O)cc(C)c1/C=C/c1cncc(C(=O)N(C)C)c1,3.57%
10,COc1cc(Nc2nccc(-c3cnn4ncccc34)n2)cc(OC)c1,5.54%
11,COc1cccc(-n2ncc3c(N/N=C/c4ccc(C)cc4)ncnc32)c1,6.16%
12,[O-][S+]1CCN(Cc2ccc(-c3ccc4ncnc(Nc5ccc(OCc6ccccc6)c(Cl)c5)c4c3)o2)CC1,-0.27%
13,COc1ccc2ncnc(Nc3ccc(OCc4ccccc4)cc3)c2c1,1.62%
14,CN(C)C(=O)O[C@H]1CN[C@H](C#Cc2cc3ncnc(Nc4ccc(OCc5cccc(F)c5)c(Cl)c4)c3s2)C1,2.81%
15,NS(=O)(=O)c1ccc(NC=C2C(=O)Nc3ccc4ncsc4c32)cc1,73.1%
16,CS(=O)(=O)CCNCc1nc(-c2ccc3ncnc(Nc4ccc(OCc5cccc(C(F)(F)F)c5)cc4)c3c2)cs1,4.17%
17,CCS(=O)(=O)c1ccc(OC)c(Nc2nccc(N(C)c3ccc4c(C)n[nH]c4c3)n2)c1,4.58%

row,SMILES,inhibition
1,Nc1nccc(-c2c(-c3ccc(F)cc3)ncn2CCCN2CCOCC2)n1,4.5%
2,COC(=O)c1ccc2c(c1)C(=Cc1cc(Br)c(O)c(Br)c1)C(=O)N2,4.78%
3,COc1cc2ncnc(Nc3ccc4c(cnn4Cc4ccccc4)c3)c2cc1OC,2.19%
4,O=S(=O)(CCOCc1ccc(-c2ccc3ncnc(Nc4ccc(OCc5cccc(F)c5)c(Cl)c4)c3c2)o1)c1ccccc1,0.99%
5,NC(=O)c1sc(-n2cnc3ccccc32)cc1OCc1ccccc1Br,4.03%
6,NS(=O)(=O)c1cccc(-c2cc3ccncc3cc2OCc2ccccc2)c1,7.94%
7,Cc1cc(Cl)cc2c1NC(=O)C2=NNc1ccc(S(N)(=O)=O)cc1,3.69%
8,Oc1cccc(-c2nc(-c3ccccc3)[nH]c2-c2ccncc2)c1,5.44%
9,COC(=O)Nc1nc2cc(Oc3ccc(NC(=O)Nc4cccc(Br)c4)cc3)ccc2[nH]1,3.41%
10,Nc1nccc(C#Cc2cncnc2Nc2ccc(OCc3cccc(F)c3)c(Cl)c2)n1,6.63%
11,O=C1Nc2ccc(-c3cccnc3)cc2C1=Cc1cc(Br)c(O)c(Br)c1,10.3%
12,Nc1ccc(C#Cc2cncnc2Nc2ccc(OCc3cccc(F)c3)c(Cl)c2)cc1,3.2%
13,NS(=O)(=O)c1cccc(Nc2cc(-c3ccc(F)cc3)n[nH]2)c1,7.41%
14,CCS(=O)(=O)c1ccc(OC)c(Nc2ncc(-c3cccc(OC)c3)o2)c1,6.69%
15,CCn1c(-c2nonc2N)nc2ccc(F)cc21,6.38%
16,O=C1Nc2ccccc2/C1=C/Nc1ccc2[nH]c(=O)[nH]c2c1,15.5%
17,CS(=O)(=O)Nc1cccc(-c2ccc3c(NC(=O)C4CC4)n[nH]c3c2)c1,3.45%
